According to ChEMBL document CHEMBL3988442, “University of Dundee, Small-Polar-MMV Screening Library” (2021):
For some assays here: Results with a measured potency or affinity are listed apart.

Legend:
Design in all cases: scale not given: direction of the effect not stated beside the values
[1] = biological target: Protein translocase subunit SecA (Escherichia coli (strain K12)) (UniProt P10408); assay: Assay to Identify E. coli SecA ATPase Inhibitors; assay type: functional; details: 30 µM
[2] = biological target: T1, Ubiquitin-activating enzyme e1, putative (Leishmania donovani (strain BPK282A1)) (UniProt E9BSI1); assay: Leishmania donovani Ubiquitin Activating Enzyme (LdE1); assay type: functional; details: 30 µM
T1 sequence (whole entry): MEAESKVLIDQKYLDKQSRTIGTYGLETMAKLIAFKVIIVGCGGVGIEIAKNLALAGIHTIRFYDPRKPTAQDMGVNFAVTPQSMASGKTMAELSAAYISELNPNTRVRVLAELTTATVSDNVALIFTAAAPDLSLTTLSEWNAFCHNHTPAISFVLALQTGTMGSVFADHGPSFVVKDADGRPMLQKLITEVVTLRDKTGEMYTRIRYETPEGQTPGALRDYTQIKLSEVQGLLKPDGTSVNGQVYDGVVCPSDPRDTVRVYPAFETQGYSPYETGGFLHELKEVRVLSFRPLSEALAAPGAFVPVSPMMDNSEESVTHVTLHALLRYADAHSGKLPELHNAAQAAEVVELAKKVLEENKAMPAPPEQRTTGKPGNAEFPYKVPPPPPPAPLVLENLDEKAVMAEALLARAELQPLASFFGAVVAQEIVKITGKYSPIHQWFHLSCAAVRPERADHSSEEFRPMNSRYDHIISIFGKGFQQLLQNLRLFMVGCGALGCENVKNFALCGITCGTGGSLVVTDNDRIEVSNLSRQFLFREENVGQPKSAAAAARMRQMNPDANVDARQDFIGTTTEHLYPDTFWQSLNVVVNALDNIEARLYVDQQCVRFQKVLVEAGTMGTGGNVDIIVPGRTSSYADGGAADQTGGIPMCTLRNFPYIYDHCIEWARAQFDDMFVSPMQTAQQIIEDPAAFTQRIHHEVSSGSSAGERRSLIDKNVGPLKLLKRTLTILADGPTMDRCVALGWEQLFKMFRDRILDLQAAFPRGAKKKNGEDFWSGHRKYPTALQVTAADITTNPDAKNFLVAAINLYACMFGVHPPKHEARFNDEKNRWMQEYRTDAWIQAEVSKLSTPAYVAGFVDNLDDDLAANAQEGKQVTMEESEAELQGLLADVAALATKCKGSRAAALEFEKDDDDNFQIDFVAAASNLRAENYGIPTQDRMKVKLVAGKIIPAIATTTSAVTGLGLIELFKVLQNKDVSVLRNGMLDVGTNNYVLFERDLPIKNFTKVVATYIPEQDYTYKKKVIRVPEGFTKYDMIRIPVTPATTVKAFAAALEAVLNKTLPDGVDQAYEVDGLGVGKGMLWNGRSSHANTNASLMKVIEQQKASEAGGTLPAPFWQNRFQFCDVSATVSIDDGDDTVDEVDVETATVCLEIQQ

[3] = biological target: AMP-activated protein kinase, AMPK (Homo sapiens) (UniProt P54646+O43741+P54619+Q9UGJ0+Q9Y478+Q13131+Q9UGI9); assay: AMP-dependent Kinase enzyme assay. An in vitro enzyme assay that detects ADP turnover that is directly proportional to AMPK activity. This uses naive AMPK that is activated during the assay with MK-8722; assay type: functional; details: 30 µM
[4] = biological target: Sialic acid-binding Ig-like lectin 9 (Homo sapiens) (UniProt Q9Y336); assay: Hs-Siglec9 ALPHAscreen SOP 20170721; details: 10 µM
Trypanosoma cruzi = assay: Trypanosoma cruzi phosphomannomutase and mannose-1-phosphate guanylyltransferase assay; assay type: functional; details: 10 µM
[5] = biological target: T2, Arginase-2, mitochondrial (Homo sapiens) (UniProt P78540); assay: in vitro enzyme assay to detect the production of urea directly proportional to the activity of Arginase II; assay type: functional; details: 33.3 µM; also: in the data most compounds retested in dose-response had high values
T2 sequence (whole entry): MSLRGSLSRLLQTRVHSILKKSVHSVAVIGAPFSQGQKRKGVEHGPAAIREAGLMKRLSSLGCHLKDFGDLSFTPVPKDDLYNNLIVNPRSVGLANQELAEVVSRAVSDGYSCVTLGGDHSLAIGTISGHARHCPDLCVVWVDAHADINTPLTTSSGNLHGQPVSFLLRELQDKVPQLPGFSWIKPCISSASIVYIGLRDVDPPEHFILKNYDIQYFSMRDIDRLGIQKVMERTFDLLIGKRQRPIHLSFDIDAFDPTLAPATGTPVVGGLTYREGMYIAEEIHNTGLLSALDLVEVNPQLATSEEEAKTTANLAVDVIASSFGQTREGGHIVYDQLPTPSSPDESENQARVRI

[6] = biological target: T3, Proteasome subunit beta (Trypanosoma cruzi) (UniProt O96673); assay: Trypanosoma cruzi proteasome chymotrypsin-like activity (TcProtChymo) assay.; also: in the data most compounds retested in dose-response had high values; assay type: functional; details: 9.37 µM
T3 sequence (whole entry): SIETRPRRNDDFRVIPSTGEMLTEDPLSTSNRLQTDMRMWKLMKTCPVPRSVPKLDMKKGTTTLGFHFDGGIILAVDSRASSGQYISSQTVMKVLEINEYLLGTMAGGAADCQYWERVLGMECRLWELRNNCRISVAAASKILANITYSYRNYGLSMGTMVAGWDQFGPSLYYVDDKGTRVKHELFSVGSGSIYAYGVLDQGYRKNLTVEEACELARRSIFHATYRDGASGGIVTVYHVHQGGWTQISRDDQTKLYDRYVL

Homo sapiens = organism: Homo sapiens; assay: To identify inhibition of the IFN signalling (Jak-Stat) pathway via expression of an eGFP reporter gene under the control of an IFN-stimulated response element (ISRE) containing MxA promoter.; assay type: functional; details: 30 µM
[7] = biological target: T4, Tyrosyl-tRNA synthetase, putative (Trypanosoma cruzi (strain CL Brener)) (UniProt Q4DSP6); assay: Trypanosoma cruzi tyrosyl tRNA synthetase (TcYRS) _High Tyrosine SOP; assay type: functional; details: 30 µM; also: in the data most compounds retested in dose-response had high values
T4 sequence (whole entry): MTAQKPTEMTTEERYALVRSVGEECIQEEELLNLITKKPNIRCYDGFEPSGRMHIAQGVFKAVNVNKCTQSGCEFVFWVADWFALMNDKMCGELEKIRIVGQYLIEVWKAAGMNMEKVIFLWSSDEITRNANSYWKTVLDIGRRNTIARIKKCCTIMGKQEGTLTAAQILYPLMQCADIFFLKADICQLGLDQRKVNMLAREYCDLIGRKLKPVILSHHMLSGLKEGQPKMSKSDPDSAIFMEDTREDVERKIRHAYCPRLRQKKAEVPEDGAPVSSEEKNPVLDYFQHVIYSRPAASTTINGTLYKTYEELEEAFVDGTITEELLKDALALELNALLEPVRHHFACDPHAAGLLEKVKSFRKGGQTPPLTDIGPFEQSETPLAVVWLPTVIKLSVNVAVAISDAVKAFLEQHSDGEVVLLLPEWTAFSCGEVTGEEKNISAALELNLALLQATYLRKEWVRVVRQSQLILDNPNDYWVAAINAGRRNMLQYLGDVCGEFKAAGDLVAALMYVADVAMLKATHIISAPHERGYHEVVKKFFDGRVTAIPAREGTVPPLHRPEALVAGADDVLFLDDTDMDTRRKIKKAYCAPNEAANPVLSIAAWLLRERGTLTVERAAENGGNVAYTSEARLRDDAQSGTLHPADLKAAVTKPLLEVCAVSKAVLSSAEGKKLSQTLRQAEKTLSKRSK

[8] = biological target: T4, Tyrosyl-tRNA synthetase, putative (Trypanosoma cruzi (strain CL Brener)); assay: Trypanosoma cruzi tyrosyl tRNA synthetase (TcYRS) SOP; assay type: functional; details: 30 µM
[9] = biological target: Chromo domain-containing protein 1 (Saccharomyces cerevisiae (strain ATCC 204508 / S288c) (Baker's yeast)) (UniProt P32657); assay: ScCHD-1 Enzyme Inhibition Assay; assay type: functional; details: 30 µM; also: in the data most compounds retested in dose-response had high values
Chain of Chromo domain-containing protein 1 (Saccharomyces cerevisiae (strain ATCC 204508 / S288c) (Baker's yeast)) (P32657 whole entry, the tested form may be a part): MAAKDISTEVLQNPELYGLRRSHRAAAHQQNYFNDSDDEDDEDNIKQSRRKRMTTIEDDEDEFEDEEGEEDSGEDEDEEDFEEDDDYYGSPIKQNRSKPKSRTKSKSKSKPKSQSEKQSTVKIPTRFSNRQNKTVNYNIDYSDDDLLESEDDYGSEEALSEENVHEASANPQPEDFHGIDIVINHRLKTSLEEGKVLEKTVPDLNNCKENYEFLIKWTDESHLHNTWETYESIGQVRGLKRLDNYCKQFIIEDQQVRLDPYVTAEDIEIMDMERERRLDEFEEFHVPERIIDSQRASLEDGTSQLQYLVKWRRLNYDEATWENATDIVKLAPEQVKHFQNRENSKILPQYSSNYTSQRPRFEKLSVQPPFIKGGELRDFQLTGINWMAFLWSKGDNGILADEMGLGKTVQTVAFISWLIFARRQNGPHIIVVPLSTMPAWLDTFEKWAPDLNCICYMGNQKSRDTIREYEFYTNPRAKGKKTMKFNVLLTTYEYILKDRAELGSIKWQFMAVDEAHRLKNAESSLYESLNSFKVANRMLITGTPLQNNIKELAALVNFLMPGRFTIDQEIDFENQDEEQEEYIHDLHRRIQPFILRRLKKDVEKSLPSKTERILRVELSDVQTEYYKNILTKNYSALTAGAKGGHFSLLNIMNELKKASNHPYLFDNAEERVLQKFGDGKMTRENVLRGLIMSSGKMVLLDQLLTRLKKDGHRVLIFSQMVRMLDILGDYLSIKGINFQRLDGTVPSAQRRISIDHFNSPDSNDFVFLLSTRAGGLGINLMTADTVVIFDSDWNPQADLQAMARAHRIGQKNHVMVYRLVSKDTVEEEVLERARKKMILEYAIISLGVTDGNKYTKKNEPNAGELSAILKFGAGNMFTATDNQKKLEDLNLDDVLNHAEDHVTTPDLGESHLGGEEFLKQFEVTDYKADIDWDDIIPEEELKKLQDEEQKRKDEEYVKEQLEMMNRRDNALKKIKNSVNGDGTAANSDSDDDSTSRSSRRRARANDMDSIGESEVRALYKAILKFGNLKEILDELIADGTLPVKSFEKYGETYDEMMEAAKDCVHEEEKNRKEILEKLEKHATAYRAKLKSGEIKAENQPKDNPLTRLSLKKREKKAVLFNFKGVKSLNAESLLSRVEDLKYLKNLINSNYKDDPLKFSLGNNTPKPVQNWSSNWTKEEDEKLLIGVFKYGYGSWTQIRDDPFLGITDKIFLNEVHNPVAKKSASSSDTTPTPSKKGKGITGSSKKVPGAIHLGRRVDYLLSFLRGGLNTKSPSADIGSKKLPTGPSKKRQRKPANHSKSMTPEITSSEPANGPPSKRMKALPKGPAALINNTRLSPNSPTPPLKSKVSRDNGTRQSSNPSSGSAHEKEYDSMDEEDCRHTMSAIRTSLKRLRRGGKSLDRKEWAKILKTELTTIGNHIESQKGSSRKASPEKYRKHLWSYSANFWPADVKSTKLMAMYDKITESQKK

Chain of Protein translocase subunit SecA (Escherichia coli (strain K12)) (P10408 whole entry): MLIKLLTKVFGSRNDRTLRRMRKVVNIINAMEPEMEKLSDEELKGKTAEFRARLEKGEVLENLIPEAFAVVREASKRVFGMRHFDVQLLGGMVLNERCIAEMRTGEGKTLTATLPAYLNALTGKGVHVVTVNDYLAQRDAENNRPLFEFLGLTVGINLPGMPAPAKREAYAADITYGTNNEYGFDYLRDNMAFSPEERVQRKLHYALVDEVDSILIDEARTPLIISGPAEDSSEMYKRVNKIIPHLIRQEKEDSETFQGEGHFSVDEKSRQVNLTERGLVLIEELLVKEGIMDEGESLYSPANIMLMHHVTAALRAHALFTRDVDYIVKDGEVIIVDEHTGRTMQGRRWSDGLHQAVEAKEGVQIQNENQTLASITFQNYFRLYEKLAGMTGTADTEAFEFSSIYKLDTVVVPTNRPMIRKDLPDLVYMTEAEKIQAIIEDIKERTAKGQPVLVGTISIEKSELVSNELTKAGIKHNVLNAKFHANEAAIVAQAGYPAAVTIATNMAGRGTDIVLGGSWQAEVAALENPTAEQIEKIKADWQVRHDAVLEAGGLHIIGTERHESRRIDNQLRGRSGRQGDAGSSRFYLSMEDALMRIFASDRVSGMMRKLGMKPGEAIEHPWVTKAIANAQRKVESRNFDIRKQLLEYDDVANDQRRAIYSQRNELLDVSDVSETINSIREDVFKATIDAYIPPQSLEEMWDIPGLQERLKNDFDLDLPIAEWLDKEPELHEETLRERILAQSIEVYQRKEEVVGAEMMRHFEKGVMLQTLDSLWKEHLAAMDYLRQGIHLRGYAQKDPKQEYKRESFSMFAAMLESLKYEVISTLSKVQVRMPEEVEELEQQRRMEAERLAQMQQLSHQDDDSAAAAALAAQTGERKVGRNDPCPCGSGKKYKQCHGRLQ
Chain of Sialic acid-binding Ig-like lectin 9 (Homo sapiens) (Q9Y336 whole entry): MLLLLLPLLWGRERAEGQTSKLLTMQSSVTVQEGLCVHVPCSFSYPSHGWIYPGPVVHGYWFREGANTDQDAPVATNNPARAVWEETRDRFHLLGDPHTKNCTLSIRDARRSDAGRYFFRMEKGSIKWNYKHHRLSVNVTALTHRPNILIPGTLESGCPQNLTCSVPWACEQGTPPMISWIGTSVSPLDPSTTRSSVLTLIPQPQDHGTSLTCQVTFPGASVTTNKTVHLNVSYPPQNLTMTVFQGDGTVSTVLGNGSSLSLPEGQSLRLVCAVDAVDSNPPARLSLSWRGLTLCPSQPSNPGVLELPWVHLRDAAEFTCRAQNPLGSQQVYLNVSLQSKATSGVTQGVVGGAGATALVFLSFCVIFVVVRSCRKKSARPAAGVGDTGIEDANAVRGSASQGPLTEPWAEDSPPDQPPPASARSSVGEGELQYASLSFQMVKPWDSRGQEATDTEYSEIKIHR

| Compound | Percent Effect [1] [%] | Percent Effect [2] [%] | Percent Effect [3] [%] | Percent Effect [4] [%] | Percent Effect (Trypanosoma cruzi) [%] | Percent Effect [5] [%] | Percent Effect [6] [%] | Percent Effect (Homo sapiens) [%] | Percent Effect [7] [%] | Percent Effect [8] [%] | Percent Effect [9] [%] |
| --- | --- | --- | --- | --- | --- | --- | --- | --- | --- | --- | --- |
| c1ccc(-c2nc(CN3CCCC(Cn4cncn4)C3)no2)cc1 (stereo unspecified) | -5.26 | -3.8 | 7.69 | -3.34 | -3.59 | 5.38 | 4.8 | 0.0835 | 2.08 | 7.59 | -9.44 |
| Cc1cc(C)cc(-c2ccc(CC3(C(=O)O)CCOCC3)cc2)c1 | -8.77 | -4.05 | 12.1 | -1.64 | -3.95 | -3.48 | 1.25 | 18 | -20.4 | -37.7 | -2.15 |
| CC(C)(C)C(=O)N1CCCC1c1nc(O)cc(-c2ccccn2)n1 (stereo unspecified) | -5.78 | 25.7 | 5.44 | 16.5 | 3.36 | -1.62 | 11.9 | 7.83 | 5.38 | 24.7 | -13.5 |
| Cc1cc(-c2nnn(CCNS(C)(=O)=O)n2)ccc1F | -6.86 | 5.48 | 0.593 | 2.92 | 3.17 | 0.399 | 4.71 | 17.4 | 9.38 | 18.5 | -2.42 |
| COc1ccc(-c2nnc(SC(C)C(=O)NCC(C)C)[nH]2)c(OC)c1 (stereo unspecified) | -3.62 | 10.5 | 2.87 | 6.11 | 1.27 | -3.55 | 13.5 | 91.3 | 3.19 | 18.2 | 2.44 |
| CCc1n[nH]c(C2CN(C(=O)c3cnns3)CCO2)n1 (stereo unspecified) | -3.59 | 0 | 2.14 | -2.18 | -4.63 | -19 | 2.7 | 15.6 | 1.48 | -3.8 | -1.39 |
| Cc1cc(C)c(CNC(=O)NCCOc2ccc3c(c2)CCC3)c(=O)[nH]1 | -3.48 | -5.26 | 0.256 | 7.3 | 9.96 | 0.383 | 0 | 3.96 | 1.47 | 0 | 3.04 |
| COc1ccc(C(=O)N2CCCC(CNS(C)(=O)=O)C2)cc1F (stereo unspecified) | -4.66 | 8.11 | -5.72 | 6.16 | -3.3 | 2.4 | 0.18 | 6.39 | 5.42 | 16.1 | -6.29 |
| CCN(CCn1cccn1)Cc1nc(-c2cccs2)oc1C | -3.57 | -1.39 | 40.3 | -4.42 | 0.486 | 0.442 | 2.63 | 0.654 | 4.21 | 2.56 | 0.676 |
| Cc1ccc(C(=O)N2CCC3(CC2)NC(=O)CC3c2ccccc2)cn1 (stereo unspecified) | -2.54 | 2.67 | 3.38 | 7.94 | 0.965 | -48.6 | 7.35 | -9.77 | 2.08 | 5 | -2.72 |
| CC(C)c1nc2c(n1C)CCN(Cc1nc(-c3ccsc3)no1)C2 | -1.67 | -24.3 | -9.21 | 0.639 | 7.71 | -1.29 | 10.1 | 1.59 | 9.9 | 25.6 | -0.805 |
| CC(C)N1CCOCC2(CN(Cc3ccco3)CCO2)C1 (stereo unspecified) | -0.00842 | -5.48 | 2.81 | 4.65 | -2.58 | 2.4 | 13.8 | 3.21 | 2.08 | 8.64 | 0.188 |
| CCc1c(C)nc2n(c1=O)CC(C(=O)Nc1ccccc1F)CS2 (stereo unspecified) | -5.58 | 18.2 | -0.318 | 8.95 | 0.888 | -1.94 | 7.83 | 9.05 | 6.35 | 16.7 | -4.84 |
| CCC(C)c1noc(C2CCN(C(=O)c3cccs3)CC2)n1 (stereo unspecified) | -0.878 | 7.79 | 1.18 | 3.86 | -2.65 | -2.76 | 13.8 | 23.9 | 4.3 | 11.1 | -1.15 |
| Cc1ccn(-c2ccc(C(=O)N3CCCC(n4ccnc4)C3)cc2)n1 (stereo unspecified) | 1.74 | -2.53 | 4.22 | -1.83 | 1.6 | 2.66 | -2.21 | 1.73 | 4.43 | -3.8 | -1.63 |
| O=C(C1CCS(=O)(=O)C1)N1CCN(c2cnccn2)CC1 (stereo unspecified) | -5.3 | 16.2 | -5.15 | -2.95 | -7.52 | 0.185 | 6.46 | 14.3 | 5.94 | 15.8 | -4.21 |
